Laboratory results from PubChem BioAssay (Tox21).
Results filed as inconclusive are left out. A number with no mark means an inactive call. The source made the active and inactive calls. Calls follow the shape of the full dose curve.

experiment: qHTS assay to identify small molecule agonists or antagonists of the thyroid stimulating hormone receptor (TSHR) signaling pathway - wild type cell line counter screen (AID 1259384); conditions: HEK293 wild type, cAMP HTRF counter-screen, stronger effect = higher value; series mostly up to 92.4 µM; cAMP activity change: at the top concentration
From the text: U.S. Tox21 Program National Center for Advancing Translational Sciences [NCATS] NIH Chemical Genomics Center [NCGC] U.S. Environmental Protection Agency [EPA] National Institutes of Environmental Health Sciences [NIEHS] National Toxicology Program [NTP] U.S. Food and Drug Administration [FDA] Tox21 Assay Overview: TSHR is the receptor for thyrotropin (thyroid stimulating hormone or TSH), a member of the glycoprotein hormone family. TSH is released by the anterior pituitary gland and is the main regulator of thyroid gland growth and development. Upon binding circulating thyrotropin, a G-protein signal cascade activates adenylyl cyclase and […] cAMP concentration is increased. cAMP is a key second messenger involved extensively in cellular signal transduction pathways associated with the majority of G-protein coupled receptors (GPCRs). The activation of these GPCRs by neurotransmitters, lipids, nucleotides, peptides and hormones results in the activation or the inhibition of plasma membrane-bound adenylate cyclase through heterotrimeric G-proteins. A cell-based TSHR-Hek293 assay can be used to identify TSHR agonists. To eliminate the false positive compounds identified from screening a cell-based TSHR-Hek293 cell line, cAMP assay in a wild type Hek293 cells was used as a counter screening.
Tox21 Assay Protocol Summary: Hek293 cells (wild type) were dispensed at 800 cells/4 uL/well in 1536-well white plates using a Multidrop dispenser. After the assay plates were incubated at a 37 C/5% CO2 incubator for 18 hrs, 23 nL of compounds dissolved in DMSO, positive controls or DMSO only was transferred to the assay plate by a pin tool, followed by 1 ul medium containing Ro20-1724. After 30 min of incubation at room temperature, 2.5 ul/well of cAMP-d2 and 2.5 ul/well of anti-cAMP-cryptate were added respectively into the assay plates using a Flying Reagent Dispenser. The plates were incubated at room temperature for 1 hr. The fluorescence intensity in the plates was measured using an Envision plate reader. Each test compound was measured at 15 concentrations and in triplicates.
% is scaled to controls: 0 for no effect and ±100 for the full control effect.

Going from `CCN1C(=O)c2ccccc2C1Nc1ccc(OCCN2CCCCC2)cc1` (stereo not given) to `O=C(O)Cc1ccc2c(c1)C(=O)c1ccccc1CO2`, the “cAMP activity change” value rises from -5.44% [at 42.5 µM] to 2.3% [at 42.5 µM].

Compared with `Cc1ccc(C(C)C)cc2c(C)ccc1-2`, `CC(N=C(NC#N)Nc1ccncc1)C(C)(C)C` (stereo not given) is lower in “cAMP activity change” value: -0.98% [at 42.5 µM] for the first, -2.02% [at 42.5 µM] for the second.

Compared with `CCCCCCCC/C=C\CCCCCCCCN`, `COc1ccc2c(c1)c(CC(=O)OC/C=C(\C)CC/C=C(\C)CCC=C(C)C)c(C)n2C(=O)c1ccc(Cl)cc1` is lower in “cAMP activity change” value: 6.21% [at 42.5 µM] for the first, 5.76% [at 42.5 µM] for the second.

Going from `CCc1cccc(CC)c1NC(=O)CN(CC(=O)O)CC(=O)O` to `Nc1ccc(C(=O)O)c(O)c1`, the “cAMP activity change” value falls from -1.26% [at 42.5 µM] to -11.6% [at 42.5 µM].

Going from `CC(C)=CCNc1ncnc2c1ncn2[C@@H]1O[C@H](CO)[C@@H](O)[C@H]1O` to `CCO[C@@H]1O[C@H](C(COCc2ccccc2)OCc2ccccc2)[C@H](OCc2ccccc2)[C@H]1O` (stereo not given in full), the “cAMP activity change” value falls from 3.25% [at 42.5 µM] to -1.66% [at 42.5 µM].

Compared with `CN(C)Cc1ccccc1O`, `OC1CCCc2ccccc21` (stereo not given) is higher in “cAMP activity change” value: -4.17% for the first, -1.49% for the second.

Going from `CNc1ccc([N+](=O)[O-])cc1` to `O=[N+]([O-])c1ccc(F)c(Cl)c1`, the “cAMP activity change” value rises from -2.93% to -2.4%.

Compared with `C[Si](Cl)(c1ccccc1)c1ccccc1`, `O=C(/C=C/c1ccccc1)OC/C=C/c1ccccc1` is lower in “cAMP activity change” value: -0.261% for the first, -3.57% for the second.

Going from `CC(C)CCCCCOC(=O)CCS` to `CCCCOC(=O)CC`, the “cAMP activity change” value falls from 1.91% to -4.19%.

Going from `CC/C=C\CCCCCO` to `CCCCCC/C=C\CCCCCCCC(=O)O`, the “cAMP activity change” value falls from 1.02% to -2.64%.

Going from `O=C(O)c1ccc2cc(C(=O)O)ccc2c1` to `Cc1ccc(C(=O)O)cc1`, the “cAMP activity change” value rises from -1.33% to -0.051%.

First: FC(F)(F)c1cccc(Cl)c1
Second: Nc1ccc(Oc2ccc(Cl)cc2)cc1
The “cAMP activity change” value of the first is lower: -1.14% for the first, 8.2% for the second.

First: CCCCCCCCCCOC(=O)c1ccccc1C(=O)OCCCCCCCC
Second: CCC(COC(=O)CCS)(COC(=O)CCS)COC(=O)CCS
The “cAMP activity change” value of the first is lower: -0.381% for the first, -0.181% for the second.

First: CCO[Si](OCC)(OCC)OCC
Second: CCC(CC)C(C)CCOC(C)=O (stereo not given)
The “cAMP activity change” value of the first is higher: -2.11% for the first, -2.37% for the second.

Going from `CCc1ccc(Br)cc1` to `COc1ccc(NC(=O)CC(C)=O)cc1`, the “cAMP activity change” value falls from 5.42% to 0.143%.

Compared with `O=C1CCCCCCCCCCCCCCCO1`, `Cc1cc(=O)oc2cc(O)cc(O)c12` is higher in “cAMP activity change” value: -1.32% for the first, 12.8% for the second.

Going from `OC[C@H]1O[C@H](O[C@H]2O[C@H](CO)[C@@H](O)[C@H](O)[C@H]2O)[C@H](O)[C@@H](O)[C@@H]1O` to `CC[C@H](C)COC(=O)/C=C/c1ccc(N=Cc2ccc(OC)cc2)cc1`, the “cAMP activity change” value falls from 7.58% to -2.32%.

For `Oc1cc(Cl)cc(Cl)c1Cl`, the “cAMP activity change” value was 3.13%.

For `CCN(CCN)c1cccc(C)c1`, the outcome was “inactive”.
In the case of `CCCCC/C=C\C/C=C\CCCCCCCC(=O)O`, the outcome is reported as “inactive”.
In the case of `CC(=O)[C@H]1CC[C@H]2[C@@H]3CCC4=CC(=O)CC[C@]4(C)[C@H]3CC[C@]12C`, the outcome is reported as “inactive”.
In the case of `C#CC1(O)CC[C@H]2[C@@H]3CCC4=CCCC[C@@H]4[C@H]3CC[C@@]21C` (stereo not given in full), the outcome is reported as “inactive”.
For `C=C(CC)C(=O)c1ccc(OCC(=O)O)c(Cl)c1Cl`, the outcome was “inactive”.
